Source: PubChem BioAssay AID1159580 (chemical genetic matrix, 2015)
Several values for one entry are separate records, joined by “and”; a condition that tells them apart may be missing. Identical values can stand only once. Out of some 5,500 compounds screened, about 2,000 (36%) were called active. Another 18% or so got no clear call; they are omitted. Rule as the data show it: active = normalized growth mostly below about 0.91 (no sharp cut-off); inconclusive = no clear call, values can overlap the other calls; inactive = mostly above about 0.92. The list shows a part of the results.

Assay: chemical genetic growth profiling, strain panel (AID 1159580);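 also: tested at 20 µM; growth read once vehicle control cultures reached saturation at 30 °C; 1 = growth at the plate median or of vehicle wells; lower values mean less growth of the strain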
Details: S. cerevisiae deletion strains, growth OD

Measured: normalized growth

Cc1cc(O)cc(=O)o1
inactive: locus YAL013W, strain DEP1, stronger effect = lower value 0.999 | locus YAL021C, strain ccr4, stronger effect = lower value 0.991 | locus YAL026C, strain drs2, stronger effect = lower value 0.998 | locus YAL030W, strain snc1, stronger effect = lower value 0.993 | locus YBL061C, strain skt5, stronger effect = lower value 1 | locus YBR009C, strain hhf1, stronger effect = lower value 0.997 | locus YBR021W, strain FUR4, stronger effect = lower value 0.985 | locus YBR023C, strain chs3, stronger effect = lower value 1.01 | locus YBR171W, strain sec66, stronger effect = lower value 0.988 | locus YBR229C, strain ROT2, stronger effect = lower value 0.992 | locus YBR231C, strain swc5, stronger effect = lower value 1.02 | locus YBR279W, strain paf1, stronger effect = lower value 1 | locus YCL011C, strain gbp2, stronger effect = lower value 0.991 | locus YCL016C, strain dcc1, stronger effect = lower value 0.991 | locus YCL029C, strain bik1, stronger effect = lower value 0.974 | locus YCL069W, strain vba3, stronger effect = lower value 1.01 | locus YCR088W, strain abp1, stronger effect = lower value 0.991 | locus YDL005C, strain med2, stronger effect = lower value 1.01 | locus YDL035C, strain GPR1, stronger effect = lower value 1.02 | locus YDL040C, strain nat1, stronger effect = lower value 1 | locus YDL074C, strain BRE1, stronger effect = lower value 1.01 | locus YDL101C, strain DUN1, stronger effect = lower value 0.988 | locus YDL134C, strain PPH21, stronger effect = lower value 1.03 | locus YDL185W, strain tfp1, stronger effect = lower value 0.971 | locus YDL192W, strain arf1, stronger effect = lower value 0.994 | locus YDR001C, strain nth1, stronger effect = lower value 0.989 | locus YDR069C, strain doa4, stronger effect = lower value 1.03 | locus YDR101C, strain arx1, stronger effect = lower value 0.971 | locus YDR137W, strain rgp1, stronger effect = lower value 0.998 | locus YDR150W, strain NUM1, stronger effect = lower value 1.01 | locus YDR159W, strain sac3, stronger effect = lower value 1.02 | locus YDR162C, strain NBP2, stronger effect = lower value 1.02 | locus YDR195W, strain ref2 0.979 | locus YDR297W, strain sur2, stronger effect = lower value 1.02 | locus YDR318W, strain mcm21, stronger effect = lower value 1.02 | locus YDR334W, strain swr1, stronger effect = lower value 0.989 | locus YDR335W, strain msn5, stronger effect = lower value 1 | locus YDR388W, stronger effect = lower value 0.992 | locus YDR392W, strain spt3, stronger effect = lower value 1.03 | locus YDR502C, strain sam2, stronger effect = lower value 1 | locus YEL003W, strain gim4, stronger effect = lower value 0.992 | locus YEL037C, strain rad23, stronger effect = lower value 0.994 | locus YEL061C, strain CIN8 (second series), stronger effect = lower value 0.992 | locus YEL061C, strain CIN8, stronger effect = lower value 1 | locus YER015W, strain faa2, stronger effect = lower value 1.01 | locus YER016W, strain bim1, stronger effect = lower value 0.994 | locus YER110C, stronger effect = lower value 0.986 | locus YER111C, strain swi4, stronger effect = lower value 1.01 | locus YER155C, strain BEM2 (second series), stronger effect = lower value 1.04 | locus YER155C, strain BEM2, stronger effect = lower value 0.982 | locus YER167W, strain BCK2, stronger effect = lower value 0.99 | locus YFR010W, strain ubp6, stronger effect = lower value 0.982 | locus YGL078C, strain dbp3, stronger effect = lower value 0.981 | locus YGL086W, strain mad1, stronger effect = lower value 0.969 | locus YGL167C, strain pmr1, stronger effect = lower value 0.983 | locus YGL173C, strain kem1, stronger effect = lower value 1.02 | locus YGL227W, strain vid30, stronger effect = lower value 1.01 | locus YGL240W, strain doc1, stronger effect = lower value 1.03 | locus YGL248W, strain PDE1, stronger effect = lower value 0.997 | locus YGL253W, strain hxk2, stronger effect = lower value 0.997 | locus YGR135W, strain pre9, stronger effect = lower value 1.03 | locus YGR252W, strain gcn5, stronger effect = lower value 1.09 | locus YHR013C, strain ard1, stronger effect = lower value 0.998 | locus YHR027C, strain rpn1, stronger effect = lower value 0.989 | locus YHR030C, strain SLT2, stronger effect = lower value 0.992 and 0.959 | locus YHR079C, strain IRE1 (second series), stronger effect = lower value 0.992 | locus YHR079C, strain IRE1, stronger effect = lower value 0.969 | locus YHR094C, strain hxt1, stronger effect = lower value 0.986 | locus YHR129C, strain ARP1, stronger effect = lower value 1 | locus YHR142W, strain chs7, stronger effect = lower value 0.987 | locus YHR200W, strain rpn10, stronger effect = lower value 0.993 | locus YIL066C, strain RNR3, stronger effect = lower value 0.988 | locus YIL073C, strain SPO22, stronger effect = lower value 0.993 | locus YIL125W, strain kgd1, stronger effect = lower value 0.984 | locus YIR030C, strain dcg1, stronger effect = lower value 0.99 | locus YJL092W, strain hpr5, stronger effect = lower value 0.987 | locus YJL095W, strain BCK1 (second series), stronger effect = lower value 1 | locus YJL095W, strain BCK1, stronger effect = lower value 1.01 and 0.959 | locus YJL115W, strain asf1, stronger effect = lower value 0.969 | locus YJL129C, strain trk1, stronger effect = lower value 1 | locus YJL134W, strain LCB3, stronger effect = lower value 0.994 | locus YJL154C, strain vps35, stronger effect = lower value 0.989 | locus YJL164C, strain tpk1, stronger effect = lower value 0.996 | locus YJL166W, strain qcr8, stronger effect = lower value 1.03 | locus YJL168C, strain set2, stronger effect = lower value 0.992 | locus YJL187C, strain SWE1 (second series), stronger effect = lower value 0.992 | locus YJL187C, strain SWE1, stronger effect = lower value 1.01 | locus YJR043C, strain POL32, stronger effect = lower value 1.01 | locus YJR066W, strain TOR1, stronger effect = lower value 0.921 | locus YJR075W, strain HOC1, stronger effect = lower value 0.998 | locus YKL009W, strain mrt4, stronger effect = lower value 0.961 | locus YKL068W, stronger effect = lower value 0.989 | locus YKL085W, strain MDH1 (second series), stronger effect = lower value 0.984 | locus YKL085W, strain MDH1, stronger effect = lower value 0.984 | locus YKL160W, strain elf1, stronger effect = lower value 0.994 | locus YKL190W, strain CNB1, stronger effect = lower value 1.01 | locus YKR001C, strain vps1, stronger effect = lower value 0.983 | locus YKR026C, strain gcn3, stronger effect = lower value 0.993 | locus YKR091W, strain srl3, stronger effect = lower value 0.983 | locus YLL001W, strain dnm1, stronger effect = lower value 0.995 | locus YLL026W, stronger effect = lower value 1.01 | locus YLL041C, strain sdh2, stronger effect = lower value 0.985 | locus YLR027C, strain aat2, stronger effect = lower value 1.01 | locus YLR039C, strain RIC1, stronger effect = lower value 1.02 | locus YLR058C, strain SHM2, stronger effect = lower value 1 | locus YLR102C, strain apc9, stronger effect = lower value 0.991 | locus YLR113W, strain HOG1, stronger effect = lower value 0.951 | locus YLR221C, strain rsa3, stronger effect = lower value 1.03 | locus YLR258W, strain gsy2, stronger effect = lower value 1.02 | locus YLR262C, strain YPT6 (second series), stronger effect = lower value 0.995 | locus YLR262C, strain YPT6, stronger effect = lower value 1.04 | locus YLR268W, strain sec22, stronger effect = lower value 0.965 | locus YLR320W, strain mms22, stronger effect = lower value 1.05 | locus YLR330W, strain CHS5, stronger effect = lower value 0.99 | locus YLR342W, strain FKS1 (second series), stronger effect = lower value 1 | locus YLR342W, strain FKS1, stronger effect = lower value 1.01 | locus YLR357W, strain rsc2, stronger effect = lower value 0.973 | locus YLR370C, strain arc18, stronger effect = lower value 1.01 | locus YLR371W, strain rom2, stronger effect = lower value 0.974 | locus YLR384C, strain iki3, stronger effect = lower value 1 | locus YLR418C, strain cdc73, stronger effect = lower value 1.01 | locus YML016C, strain PPZ1, stronger effect = lower value 0.985 | locus YML032C, strain rad52, stronger effect = lower value 1.02 | locus YML120C, strain ndi1, stronger effect = lower value 0.994 | locus YML124C, strain tub3, stronger effect = lower value 0.994 | locus YMR058W, strain fet3, stronger effect = lower value 0.987 | locus YMR078C, strain ctf18, stronger effect = lower value 0.991 | locus YMR125W, strain sto1, stronger effect = lower value 0.955 | locus YMR129W, stronger effect = lower value 0.996 | locus YMR205C, strain PFK2, stronger effect = lower value 1.01 | locus YMR223W, strain ubp8, stronger effect = lower value 0.999 | locus YMR231W, strain pep5, stronger effect = lower value 1.01 | locus YMR263W, strain SAP30, stronger effect = lower value 1.01 | locus YMR307W, strain GAS1, stronger effect = lower value 1.01 | locus YNL067W, strain RPL9B, stronger effect = lower value 1.01 | locus YNL071W, strain lat1, stronger effect = lower value 1 | locus YNL183C, strain NPR1, stronger effect = lower value 0.898 | locus YNL209W, strain ssb2, stronger effect = lower value 0.995 | locus YNL233W, strain BNI4, stronger effect = lower value 0.997 | locus YNL248C, strain rpa49, stronger effect = lower value 0.99 | locus YNL250W, strain rad50, stronger effect = lower value 0.991 | locus YNL271C, strain bni1, stronger effect = lower value 0.976 | locus YNL298W, strain CLA4, stronger effect = lower value 0.988 | locus YNL307C, strain MCK1, stronger effect = lower value 0.977 | locus YNL322C, strain KRE1 (second series), stronger effect = lower value 0.99 | locus YNL322C, strain KRE1, stronger effect = lower value 0.997 | locus YNR049C, strain mso1, stronger effect = lower value 0.984 | locus YNR052C, strain pop2, stronger effect = lower value 0.988 | locus YOL012C, strain htz1 0.84 | locus YOL147C, strain pex11, stronger effect = lower value 0.993 | locus YOR001W, strain rrp6, stronger effect = lower value 1.01 | locus YOR061W, strain CKA2, stronger effect = lower value 0.991 | locus YOR069W, strain VPS5, stronger effect = lower value 0.992 | locus YOR070C, strain gyp1, stronger effect = lower value 1.01 | locus YOR080W, strain dia2, stronger effect = lower value 0.997 | locus YOR083W, strain WHI5, stronger effect = lower value 0.999 | locus YOR106W, strain vam3, stronger effect = lower value 0.999 | locus YOR136W, strain idh2, stronger effect = lower value 0.971 | locus YOR144C, strain elg1, stronger effect = lower value 0.989 | locus YOR184W, strain ser1, stronger effect = lower value 0.992 | locus YOR231W, strain MKK1, stronger effect = lower value 0.965 | locus YOR265W, strain rbl2, stronger effect = lower value 1.01 | locus YOR270C, strain vph1, stronger effect = lower value 1.02 | locus YOR290C, strain snf2, stronger effect = lower value 0.974 | locus YOR316C, strain cot1, stronger effect = lower value 0.986 | locus YPL051W, strain arl3, stronger effect = lower value 0.999 | locus YPL055C, strain LGE1, stronger effect = lower value 1.01 | locus YPL078C, strain atp4, stronger effect = lower value 0.994 | locus YPL106C, strain sse1, stronger effect = lower value 1.01 | locus YPL240C, strain hsp82, stronger effect = lower value 0.99 | locus YPL241C, strain CIN2, stronger effect = lower value 1.01 | locus YPL256C, strain CLN2, stronger effect = lower value 0.948 | locus YPR119W, strain clb2, stronger effect = lower value 0.99 | locus YPR141C, strain kar3, stronger effect = lower value 0.984 | locus YPR163C, strain tif3, stronger effect = lower value 0.992 | locus YPR167C, strain met16, stronger effect = lower value 0.996 | strain wtn01, stronger effect = lower value 0.93
